# Source: PubChem BioAssay (National Center for Advancing Translational Sciences (NCATS))
# AmpC detergent – qHTS Inhibitors of AmpC Beta-Lactamase (assay with detergent). AmpC hydrolysis of nitrocefin, absorbance 480 nm, 0.01% Triton. Potency, µM (top dose mostly 114 µM), without a hit: at the top dose activity change, negative = inhibition, hits mostly inhibitors. 0.041% of 370,000 active;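 also: potency is read from the fitted curve at half-maximal effect; 0% = no-compound wells and -100% = no-enzyme wells; nearly all actives have a fitted effect of over 25% in size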
#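 20 mM phosphate pH 7.0 + 0.01% (detergent screen) or 0.0001% Triton X-100; 5.3 nM AmpC reagent; cpd preinc 15 min RT; nitrocefin (800 uM stock) to start; A480 q20 s × 4 min; Activity was normalised to no-enzyme and no-compound control wells.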
# LmPK inhibitor – qHTS Assay for Inhibitors of Leishmania Mexicana Pyruvate Kinase (LmPK); Q27686; 0.37% of 290,000 active; Potency, µM (series often up to 57.5 µM), for the others: top-dose activity change, negative = inhibition, usual class: inhibitors; purified LmPK, Kinase-Glo ATP luminescence, 1 h; also: potency is read from the fitted curve at half-maximal effect; % is scaled to controls: 0 for no effect and ±100 for the full control effect
# Target sequence (Q27686 whole entry, looked up): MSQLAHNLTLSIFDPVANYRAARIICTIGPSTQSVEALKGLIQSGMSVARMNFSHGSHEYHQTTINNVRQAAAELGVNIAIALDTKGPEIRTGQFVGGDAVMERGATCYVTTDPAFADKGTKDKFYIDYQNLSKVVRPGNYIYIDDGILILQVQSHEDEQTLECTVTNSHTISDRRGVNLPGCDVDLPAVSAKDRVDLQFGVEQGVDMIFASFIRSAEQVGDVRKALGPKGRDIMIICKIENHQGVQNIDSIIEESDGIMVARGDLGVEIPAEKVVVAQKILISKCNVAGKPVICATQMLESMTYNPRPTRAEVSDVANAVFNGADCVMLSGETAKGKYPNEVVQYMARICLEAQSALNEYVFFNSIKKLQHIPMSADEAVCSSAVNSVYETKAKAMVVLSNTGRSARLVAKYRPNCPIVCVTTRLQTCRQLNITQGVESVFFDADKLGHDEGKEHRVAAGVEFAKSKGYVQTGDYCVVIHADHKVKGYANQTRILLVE
#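 ATP generated from ADP (0.1 mM) and PEP (0.5 mM) by 0.1 nM LmPK over 1 h at room temperature (pH 7.2 imidazole buffer) was detected by coupled luciferase luminescence. Values were normalized to uninhibited and no-enzyme wells.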
# AmpC inh no detg – qHTS Inhibitors of AmpC Beta-Lactamase (assay without detergent); P00811; AmpC nitrocefin hydrolysis, absorbance 480 nm, 0.0001% Triton; Potency, µM (doses to about 57.1 µM), without a hit: top-dose activity change, negative = inhibition, most hits filed as inhibitors; 0.52% of 330,000 active; AID 485341, 2010;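 also: potency is read from the fitted curve at half-maximal effect; plate controls were no compound for no effect and no enzyme for full effect; nearly all actives have a fitted effect of over 20% in size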
#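 AmpC (5.3 nM in the dispensed reagent) in 20 mM phosphate pH 7.0 with 0.01% (detergent screen) or 0.0001% Triton X-100 was preincubated with compounds for 15 min at room temperature. Nitrocefin was then added from an 800 uM solution, and hydrolysis was followed at 480 nm.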
# Giardia FBPA inh – qHTS Assay for Inhibitors of Fructose-1,6-bisphosphate Aldolase from Giardia Lamblia; A8B2U2; purified Giardia FBPA; Potency, µM (top dose mostly 59.6 µM), for inactives: at the highest dose activity, negative = inhibition, usual class: inhibitors; 0.71% of 290,000 active; AID 2451, 2010; also: potency is read from the fitted curve at half-maximal effect; % is scaled to controls: 0 for no effect and ±100 for the full control effect; nearly all actives have a fitted effect of over 55% in size
#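 Giardia FBPA (40 nM reagent) was preincubated 10 min at RT with compound (up to 57.5 uM final), then substrate plus GAPDH/TPI/NAD/arsenate coupling system with diaphorase/resazurin was added; resorufin fluorescence (525/598 nm) was read after 20 min.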
# AMA1 RON2 block – qHTS for Inhibitors of AMA1-RON; Towards Development of Antimalarial Drug Lead: Primary Screen; Plasmodium falciparum AMA1 (3D7) - RON2 peptide interaction; AlphaScreen AMA1-biotinylated RON2 peptide binding; Potency, µM (doses to about 58.2 µM), for inactives: at the highest dose activity change, negative = inhibition, actives largely listed as inhibitors; 0.2% of 360,000 active;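 also: potency is read from the fitted curve at half-maximal effect; 0% = vehicle wells and -100% = peptide control; nearly all actives have a fitted effect of over 45% in size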
#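 AMA1 (3D7) with his tag at 25 nM final met compounds first, then biotinylated RON2 peptide at 25 nM; detection used donor plus acceptor beads, 10 µg/mL apiece, read by AlphaScreen after 30 min at room temperature.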
# LmPK confirm – Confirmation Assay for Inhibitors of Leishmania Mexicana Pyruvate Kinase (LmPK); 40% of 150 active; Potency, µM (top dose mostly 57.5 µM), for the others: at the top dose activity change, negative = inhibition, actives largely listed as inhibitors; shares compounds with LmPK inhibitor; purified LmPK, Kinase-Glo ATP luminescence, 1 h;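 active = compounds giving a full or partial concentration-response curve, as inhibitors or activators; inconclusive = weak, top-dose-only or unclear curve responses; inactive = no response at any tested dose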
# The depositor's hits bear a star; ? = inconclusive; . = no result shown; [ ] = another dose, or the depositor's remark. An excerpt weighted towards active compounds, which were near 1.3% of everything screened. Unless noted, calls follow the shape of the dose curve; as a rule, active = well fitted curve in the direction sought with a large enough effect; inconclusive = small, poorly fitted or top-dose-only effect, or another doubt; inactive = no such curve, though single readings can be large; an effect the other way counts as inactive or inconclusive.
SMILES,AmpC detergent,LmPK inhibitor,AmpC inh no detg,Giardia FBPA inh,AMA1 RON2 block,LmPK confirm
CC(=O)Oc1ccc(C2=Cc3ccc(OC(C)=O)cc3OC2C)cc1 (configuration not stated),.,.,.,.,3%,.
COc1ccccc1NS(=O)(=O)c1ccc(Br)s1,-6%,-1%,-25%,-1%,-28%,.
O=C(c1ccccc1)c1cc2ccc(O)cc2oc1=O,1%,3.5µM*,-26%,14%,-13%,7.3µM*
O=C1C=CC(=O)N1CCCCCCN1C(=O)C=CC1=O,?,?,-20%,-2%,-1%,?
N#CC1=CC2CN(Cc3ccccc3)C1C1C(=O)N(c3ccccc3)C(=O)C21 (configuration not stated),.,.,.,.,-9%,.
Cn1c(N=Nc2ccccc2)nc2ccccc21,-12%,2.2µM*,-5%,-23%,-24%,7.3µM*
CC[n+]1c(C)sc2sc3ccccc3c21,?,2.8µM*,-2%,?,.,4.6µM*
CCN1/C(=C/c2ccc3cccc(C)c3[n+]2CC)Sc2ccccc21,?,-14%,-3%,7%,-2%,-12%
CN1C(=O)/C(=C\c2ccc(N(C)C)cc2)OC1=S,?,-3%,-21%,3%,15%,.
CCCCC1Cc2[nH]c(=S)[nH]c(=O)c2C(C(C)C)O1 (configuration not stated),.,.,.,.,56%,.
Cc1ccc(C(=O)n2c(N)nc3ccccc32)cc1,-10%,5µM*,-32%,0%,61%,33µM*
COc1ccc(/C(O)=C2/C(=O)C(=O)N(Cc3cccnc3)C2c2ccco2)cc1OC (configuration not stated),-8%,0%,-21%,9%,-9%,4%
CN(C)c1ccc(N=Nc2nc3ccccc3n2C)cc1,-5%,4µM*,-12%,-10%,4µM*,3.7µM*
O=C(C1CC(=O)N(c2ccc(F)c(Cl)c2)C1)N1CCOCC1 (configuration not stated),.,.,.,.,-6%,.
COc1ccc(-n2c(=O)c3sc4ccccc4c3n(CC(=O)NCc3ccccc3)c2=O)cc1,8%,.,.,.,.,.
Cn1c(Cl)nc2ccccc21,0%,-3%,-14%,1%,1%,.
CN=c1scc(-c2ccco2)n1/N=C/c1ccc(O)c(O)c1,4%,5.6µM*,-44%,?,-12%,?
COc1cc(C(O)c2nc(-c3cc(F)cc(F)c3)cs2)ccc1F (configuration not stated),.,.,.,.,5%,.
Cc1ccc(C(=O)O/N=C(\N)c2ccccc2)c(Cl)c1,3%,4.5µM*,-16%,-5%,29%,18µM*
CC1(C(=O)NS(=O)(=O)c2cccc(C#N)c2)CCN1C(=O)c1cccc2ccccc12 (configuration not stated),.,.,.,.,0%,.
Cc1ccc(Cn2nnc3c(=O)[nH]c(C4CCCN(C(=O)Nc5ccc(F)cc5F)C4)nc32)cc1 (configuration not stated),-15%,9%,17%,-3%,-8%,7%
COc1cc(OC)c2c(c1C(CCN1CCCC1)c1ccc(N(C)C)cc1)OC(=O)CC2c1ccc(N(C)C)cc1 (configuration not stated),.,.,.,-6%,.,.
CC(=O)N(c1ccccc1C)C1CCCC1,-12%,-8%,-16%,-1%,11%,.
CCOC(=O)CNS(=O)(=O)c1cc(-c2nn(C)c(=O)c3ccccc23)ccc1C,9%,2%,65%,-12%,12%,7%
CCn1c(NCc2ccc(N(C)C)cc2)nc2ccccc21,?,-1%,-31%,1%,-21%,.
SMILES,AmpC detergent,LmPK inhibitor,AmpC inh no detg,Giardia FBPA inh,AMA1 RON2 block,LmPK confirm
CC(=O)Nc1cccc(-c2ccnc3c2CC(C)(C(=O)Nc2ccc(C(C)C)cc2)O3)c1 (configuration not stated),.,.,.,.,-4%,.
C=CCN(CC=C)CCOc1cc(C)ccc1[N+](=O)[O-],-13%,-6%,-3%,?,-12%,.
OC(c1cccnc1)c1nc(-c2ccc3c(c2)OCO3)cs1 (configuration not stated),.,.,.,.,2%,.
COC(=O)c1ccc(C(=O)OC)c(NC(=O)C2CC(=O)N(C3CCCC3)C2)c1 (configuration not stated),.,.,.,.,-7%,.
COc1cccc(C(C(=O)NC2CCCCC2)N(C(=O)c2csnn2)C2CC2)c1 (configuration not stated),-10%,0%,16%,1%,-3%,.
CCOc1ccc(N2C(=O)CN=C2Nc2ccccc2Cl)cc1,-8%,3%,-5%,.,-2%,2%
CN1C(=O)NC(=O)/C(=C/c2ccc([N+](=O)[O-])s2)C1=O,-2%,-16%,-44%,?,?,.
